Screens from PubChem BioAssay.
GC-B act: GC-B (human) receptor activation; HEK293-GC-B cells, CNP EC30, cGMP TR-FRET; 0% at EC30 CNP, 100% saturating CNP; activation, % at 10 µM; actives 0.11% (n = 370,000); AID 1920062;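 active = activation at 10 µM reaching about 35% in either raw or pattern-adjusted values, limit read from the data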
PG9 binder: binds the HIV-1 gp120 antibody PG9; TR-FRET gp120-PG9 antibody binding; inhibition, % at 6.7 µM; actives 0.43% (n = 360,000); AID 624416; in the data active = inhibition above about 8.5%
NR1D1 modulator: Rev-erb alpha (human) modulation | P20393 | Rev-erbα–FITC-DNA binding, fluorescence polarization, 90 min | activity, % at 10 µM | actives 0.79% (n = 370,000) | AID 1259318;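 active = activity above about 14%, limit read from the data; passing the limit was not always enough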;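 also: 0% = DMSO wells with 35 nM protein and 100% = DMSO wells with 750 nM protein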
GC-A act: GC-A (human) enzyme activation | activation, % at 10 µM | HEK293 GC-A cells, cGMP TR-FRET, EC30 ANP; 0% at EC30 ANP, 100% saturating ANP | actives 0.14% (n = 370,000); in the data active = activation above about 40%
V-ATPase pH: yeast V-ATPase proton transport regulation by pHLuorin | S. cerevisiae, pHLuorin cytosolic pH fluorescence | response, % at 10 µM | actives 0.37% (n = 350,000); in the data active = response mostly above about 7.3%, no sharp cut-off; inactive = mostly below about 5.4%; also: actives read high
NR1D1 mod conf: Rev-erb alpha (human) modulation, hit confirmation | shares compounds with NR1D1 modulator | Rev-erb alpha FITC-DNA binding, fluorescence polarization, 90 min | activation, % at 25 µM | actives 61% (n = 3,000) | AID 1259319;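 active = activation at or above a set limit, or at least 3 SD above the negative control mean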;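 also: 0% = 35 nM protein with DMSO and 100% = 750 nM protein high control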
RORg DNA counter: affects RORgamma DNA binding in a Rev-erb alpha counter-screen; shares compounds with NR1D1 modulator; purified RORgamma protein-FITC-DNA binding, fluorescence polarization; IC50, µM; actives 8% (n = 910); AID 1259320;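 active = Compounds whose fitted half-maximal concentration for disrupting protein-DNA binding is below 10 micromolar; the record names Rev-erb in its text, so the target is in doubt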
Numbers without * were called inactive. Rows were chosen to be rich in hits. Some 1.6% of all compounds tested hit in one or more screens of this group.

What do the screens show for `O=C(NC1CCCCN(Cc2cccc(Cl)c2)C1=O)c1ccc(COc2ccccc2)cc1` (stereo unspecified)?
GC-B act: 8; NR1D1 modulator: 7; GC-A act: 7

How did Cc1coc(NC(=O)CSc2nc(-c3ccc(Cl)cc3)cc(C(F)(F)F)c2C#N)n1 do in these assays?
GC-B act: -16; PG9 binder: 0; NR1D1 modulator: 78*; GC-A act: -24; V-ATPase pH: -7; NR1D1 mod conf: 66*; RORg DNA counter: >40

How did Cc1ccc(-n2c(SCC(=O)Nc3ccc(OCc4ccccc4)cc3)nnc2-c2cnccn2)cc1 do in these assays?
GC-B act: -1; NR1D1 modulator: 2; GC-A act: -1

How did O=C(CCSc1nnc2scc(-c3ccccc3)n12)Nc1nc(-c2ccccc2)ns1 do in these assays?
GC-B act: 3; PG9 binder: 0; NR1D1 modulator: 24*; GC-A act: 0; V-ATPase pH: -6; NR1D1 mod conf: 46*; RORg DNA counter: >40

How did Cc1nc(N2CCN(c3ccccn3)CC2)c2c(C)c(C(=O)Nc3c(F)cc(F)cc3Br)sc2n1 do in these assays?
GC-B act: -1; PG9 binder: 3; NR1D1 modulator: 46*; GC-A act: 2; V-ATPase pH: 3; NR1D1 mod conf: -3

What do the screens show for `Cc1cc(N(CCO)CCO)ccc1N=Nc1cc(F)ccc1F`?
GC-B act: -3; PG9 binder: -1; NR1D1 modulator: 54*; GC-A act: 22; V-ATPase pH: -5; NR1D1 mod conf: 29*

Results for CCOC(=O)c1cccc(NC(=O)CN(C)S(=O)(=O)c2ccc(Cl)s2)c1 ?
GC-B act: -4; NR1D1 modulator: 0; GC-A act: 2

What do the screens show for `CNC(=O)CSc1nc(-c2ccccc2)c(-c2ccccc2)o1`?
GC-B act: -5; PG9 binder: 0; NR1D1 modulator: 14*; GC-A act: -14; V-ATPase pH: 0; NR1D1 mod conf: 11

What do the screens show for `CCOC(=O)N1CCN(c2c(NCCN3CCN(Cc4ccccc4)CC3)c(=O)c2=O)CC1`?
GC-B act: 4; PG9 binder: -1; NR1D1 modulator: 6; GC-A act: 2; V-ATPase pH: 0

What do the screens show for `COCCCNC(=O)C[C@H]1C[C@@]2(C(=O)OC)C(=C[C@H](C(C)C)O[C@@H]2C2CC2)N(Cc2ccc(Cl)cc2Cl)C1=O`?
GC-B act: -17; NR1D1 modulator: 0; GC-A act: -20

Results for CCc1nc(SCC(=O)NC2CC2)c2c(C)c(C)sc2n1 ?
GC-B act: 2; PG9 binder: -1; NR1D1 modulator: 7; GC-A act: -1; V-ATPase pH: 3

What do the screens show for `O=C(Nc1cccc(Br)c1)c1cc(S(=O)(=O)N2CCOCC2)cs1`?
GC-B act: -11; PG9 binder: -1; NR1D1 modulator: 30*; GC-A act: -7; V-ATPase pH: -2; NR1D1 mod conf: 5

Results for COC(=O)[C@]12C[C@H](CC(=O)NCCCN3CCCC3=O)C(=O)N(Cc3ccc4c(c3)OCO4)C1=C[C@H](C(C)C)O[C@@H]2C1CC1 ?
GC-B act: 1; NR1D1 modulator: -1; GC-A act: -2

Results for CCOC(=O)N1CCC(NC(=O)c2cc3c(-c4ccc(Cl)cc4)nn(C)c3s2)CC1 ?
GC-B act: -5; PG9 binder: -1; NR1D1 modulator: 20*; GC-A act: 8; V-ATPase pH: -1; NR1D1 mod conf: 19*

Results for OCCN(Cc1ccccc1)Cc1ccccc1O ?
GC-B act: 1; PG9 binder: -3; NR1D1 modulator: 1; GC-A act: -4; V-ATPase pH: 1

How did CC(C)(C)CCN1C[C@@H]2C(CNC(=O)c3cc(Cl)cc(Cl)c3)[C@@H]2C1 (stereo partly specified) do in these assays?
GC-B act: -6; NR1D1 modulator: -5; GC-A act: -3

How did CC(=O)Nc1ccc(NC(=O)CSc2ccc(-c3ccc4c(c3)OCO4)nn2)cc1 do in these assays?
GC-B act: -1; PG9 binder: -3; NR1D1 modulator: 6; GC-A act: -1; V-ATPase pH: -1

What do the screens show for `CN1[C@H](Cc2ccccc2)COc2cccc(N3CCCC3)c2S1(=O)=O`?
GC-B act: 1; NR1D1 modulator: 4; GC-A act: 8

How did CC1=Nc2ccccc2/C1=C/c1sc(=S)n(-c2cccc(C(=O)O)c2)c1O do in these assays?
GC-B act: -4; PG9 binder: 0; NR1D1 modulator: 48*; GC-A act: -2; V-ATPase pH: -2; NR1D1 mod conf: 52*; RORg DNA counter: >40

How did CC(C)C(=O)N1CCN(c2ccccc2NC(=S)NC(=O)Cc2ccccc2)CC1 do in these assays?
GC-B act: 3; PG9 binder: 0; NR1D1 modulator: 17*; GC-A act: 1; V-ATPase pH: 0; NR1D1 mod conf: 2

What do the screens show for `CCC(=O)N1CCc2cc(Br)cc(S(=O)(=O)CCC(=O)NCC3CCCO3)c21` (stereo unspecified)?
GC-B act: 5; PG9 binder: -3; NR1D1 modulator: -6; GC-A act: 10; V-ATPase pH: 0

What do the screens show for `C[C@H](O)[C@@H]1CN2CCc3ccc(N4CCOCC4)cc3[C@@H]2C[C@@H]1N(C)C(=S)NCCc1ccccc1`?
GC-B act: -3; NR1D1 modulator: -1; GC-A act: -4

What do the screens show for `O=c1[nH]nc(Cc2ccc(-c3ccccc3Cl)o2)c2ccccc12`?
GC-B act: -6; PG9 binder: 0; NR1D1 modulator: 34*; GC-A act: -2; V-ATPase pH: 1; NR1D1 mod conf: 17*

Results for CC1=CC(=O)C(C(C)C)=C/C1=N\OS(=O)(=O)c1ccccc1 ?
GC-B act: 7; NR1D1 modulator: 1; GC-A act: -10

How did Cc1ccc(S(=O)(=O)N2CC3(O)CN(C(=O)OC(C)C)N(C(=O)OC(C)C)CC3(OC(=O)NCC3CCCCC3)C2)cc1 (stereo unspecified) do in these assays?
GC-B act: -1; PG9 binder: 0; NR1D1 modulator: 2; GC-A act: -1; V-ATPase pH: -1

How did CC(C)[C@H](NC(=O)c1ccccc1F)C(=O)NC1CCCCC1 do in these assays?
GC-B act: 9; PG9 binder: 0; NR1D1 modulator: 0; GC-A act: 3; V-ATPase pH: -1

What do the screens show for `Cc1cccc(C(=O)NNC(=O)CCn2nnc3ccccc32)c1`?
GC-B act: -1; PG9 binder: 1; NR1D1 modulator: -5; GC-A act: 3; V-ATPase pH: 1
